This is a sample that favours compounds with a hit; in the whole collection about 4.5% have one here.
DAX1 inh-1: DAX1 (NR0B1) inhibitors, primary screen, cell-based, HEK293, Gal4-DAX1, luciferase luminescence. Nuclear receptor subfamily 0 group B member 1 (Homo sapiens), P51843. AID 504766, 2011. HEK293 Gal4-DAX1 luciferase reporter. 0.99% of 340,000 active. inhibition, % at 6.75 µM;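 active = inhibition above the mean over all tested compounds plus 3 SD, cut at about 4.2% in these data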;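 note: 0% = DAX1-transfected cells with DMSO and 100% = empty-vector control cells with DMSO; inhibition shows as a rise in luminescence from relieved DAX1 repression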
Target sequence (P51843 207-470 limits assumed): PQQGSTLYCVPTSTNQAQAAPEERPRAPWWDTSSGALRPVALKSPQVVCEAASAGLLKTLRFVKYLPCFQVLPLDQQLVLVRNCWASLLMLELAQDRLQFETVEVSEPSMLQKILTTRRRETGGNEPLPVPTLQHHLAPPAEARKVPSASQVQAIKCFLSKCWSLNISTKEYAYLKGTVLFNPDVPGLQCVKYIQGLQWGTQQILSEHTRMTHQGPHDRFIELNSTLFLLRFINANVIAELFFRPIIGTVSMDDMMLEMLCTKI
DAX1 inh-2: DAX1 (NR0B1) inhibitors on StAR promoter, primary screen, cell-based, luminescence, SF-1 (NR5A1), full-length DAX-1. HEK293T StAR-luciferase reporter, SF-1/DAX-1 repression relief. 1.1% of 370,000 active. inhibition, % at 6.8 µM;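 active = inhibition above the mean over all tested compounds plus 3 SD, cut at about 3.6% in these data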;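 note: 0% = DAX-1 cells with DMSO and 100% = cells lacking DAX-1 with DMSO; higher inhibition means more luminescence from relief of DAX-1 repression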
FXN GAA850 act: FXN promoter activators, primary screen, cell-based, luciferase luminescence, HEK293 lucGAA850; AID 540364, 2011; activation, % at 6 µM; HEK293 lucGAA850 FXN promoter luciferase reporter, 24 h; percent of 10 µM SAHA response; 0.56% of 360,000 active;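 active = activation above the average of all compounds screened plus 3 SD, cutoff fixed separately per campaign, cut at about 7.5% in these data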;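 note: 0% = DMSO wells and 100% = 10 µM SAHA wells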
hcDAF-12 act: H. contortus DAF-12 nuclear receptor activators, primary screen, cell-based, luminescence, HEK293, lit1-tk-luc reporter; activation, % at 6.8 µM; 1.4% of 370,000 active; HEK293 hcDAF-12 lit1-tk-luc reporter; 0% DMSO, 100% Δ7-dafachronic acid; AID 652067, 2013;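 active = activation above the mean of all tested compounds plus 3 SD, cut at about 5.5% in these data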;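 note: 100% = response to 3 µM Δ7-dafachronic acid high control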
ssDAF12 agonist: S. stercoralis DAF-12 nuclear receptor activators, primary screen, cell-based, luminescence, HEK293, GRIP1 co-expression, lit1-tk-luc; HEK293 ssDAF-12/GRIP1 lit1-tk-luc reporter; % of 3 µM dafachronic acid response; activation, % at 6.8 µM; 1% of 370,000 active; AID 652126, 2013;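 active = activation above the mean over all tested compounds plus 3 SD, cut at about 0.9% in these data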;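 note: 0% = DMSO-only wells and 100% = 3 µM delta7-dafachronic acid wells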
hgDAF-12 ag: H. glycines DAF-12 receptor agonists, primary screen, cell-based, luminescence, HEK293, GAL4 fusion, UAS-luciferase; activation, % at 6.8 µM; HEK293 GAL4-hgDAF12 UAS-luciferase reporter, agonist luminescence; normalized to butyrate control; 1.8% of 370,000 active;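 active = activation above a cutoff set at the mean of all screened compounds plus 3 SD, cut at about 10% in these data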;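 note: 0% = DMSO wells and 100% = sodium butyrate wells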
LXRb hcDAF ctr: LXR agonists, Gal4 luciferase reporter, confirmation, counter-screen for hcDAF-12 agonist project, cell-based, luminescence, HEK293, H. contortus campaign | shares compounds with hcDAF-12 act | 3,400 tested, under 10 active | HEK293 Gal4-LXR tk-luc reporter, 24 h; normalized: DMSO 0%, positive control 100% | activation, % at 6.8 µM | AID 743027, 2013;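 active = mean percent activation of the reporter above a cutoff set as the average over tested compounds plus their standard deviation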
hcDAF12 ag: H. contortus DAF-12 receptor agonists, confirmation, cell-based, luminescence, HEK293, lit1-tk-luc, triplicate | activation, % at 6.8 µM | shares compounds with hcDAF-12 act | HEK293 hcDAF-12 lit1-tk-luc reporter; % of Δ7-dafachronic acid response | 61% of 3,400 active;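 active = mean activation across triplicate tests above the threshold derived from the earlier primary screen, cut at about 5.5% in these data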;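 note: 0% = DMSO only wells and 100% = 3 µM Δ7-dafachronic acid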
The depositor's hits bear a star; . = no result given.

SMILES	DAX1 inh-1	DAX1 inh-2	FXN GAA850 act	hcDAF-12 act	ssDAF12 agonist	hgDAF-12 ag	LXRb hcDAF ctr	hcDAF12 ag
Cc1cc(-c2ccc3c(c2)COc2c4ccccc4nn2-3)on1	4.8*	4.5*	6	9.0*	0	10	2	10*
Clc1ccc2oc(-c3ccccn3)nc2c1	2	2	1	7.6*	1.8*	10	1	9.0*
Oc1[nH]c2ccccc2c1N=Nc1ccccc1	2	2	6	13*	1	10	1	14*
O=[N+]([O-])c1cccc(C2=Nn3c(nnc3-c3ccccc3)SC2)c1	.	-2	.	-2	-1	6	.	.
CCOC(=O)c1cc(C#N)c(SCC(=O)O)[nH]c1=O	0	1	0	1	-2	1	.	.
COc1ccc(/C=N/NC(=O)c2ccncc2)cc1OC	0	0	3	-2	-1	-2	.	.
COc1ccc(NC(=O)C(c2ccccn2)N(C(C)=O)c2ccc(C)cc2)cc1 (configuration not stated)	-1	1	-3	10*	1.6*	4	0	4
Cc1ccc2nc(Br)c3c(c2c1)OC(CBr)C3 (configuration not stated)	-1	0	4	7.4*	-2	1	0	0
COC(=O)[C@]1(CNC(=O)c2cc(F)ccc2F)CC(=O)N(C)[C@@H]1c1ccccc1	.	0	.	0	-1	-1	.	.
CC(=O)N1c2cc(S(=O)(=O)Nc3c(C)n(C)n(-c4ccccc4)c3=O)c(Br)cc2CC1C (configuration not stated)	.	1	.	-3	0	3	.	.
O=c1cnnc(N/N=C/c2c[nH]c3ccccc23)[nH]1	1	0	1	2	0	3	.	.
Cc1sc(NC(=O)c2cccs2)c(C(N)=O)c1C	1	1	0	8.5*	0	9	0	6.2*
CC(C)CSc1nnc2c3ccccc3n(C)c2n1	10*	2	5	14*	1.6*	10	1	11*
O=C(Nc1cccc(C(F)(F)F)c1)OCCCN1CCC2(CCC(c3ccccc3)CC2)C1=O (configuration not stated)	.	-1	.	-1	-1	1	.	.
CC(=O)n1cc(CO)c2ccccc21	0	1	0	7.2*	-1	0	0	3
Nc1cc2c(cc1N)-c1ccccc1C2	3	3.8*	7	6.7*	0	8	0	4
COc1ccc(/C=C/C(=O)c2c(O)cc(C)oc2=O)c(OC)c1	2	3	2	4	-1	3	.	.

Source: PubChem (The Scripps Research Institute Molecular Screening Center)
